The record followed here is ChEMBL document CHEMBL4513146, “CO-ADD screening of Karazin Kharkiv National University (Ukraine) compounds”.

Measured potencies and affinities stand elsewhere.

Assay [1] has as its system Staphylococcus aureus. Particulars: Concentration 32 ug.mL-1;; ASSAY_TEST Inhibition of Bacterial Growth; detection method Absorption (OD600); MEDIA CAMHB; plate type 384well; NBS; CORNING #3640; time 18 hr.
Assay [2] deals with Escherichia coli. Particulars: Concentration 32 ug.mL-1;; ASSAY_TEST Inhibition of Bacterial Growth; detection method Absorption (OD600); MEDIA CAMHB; plate type 384well; NBS; CORNING #3640; time 18 hr.

In general, Inhibition refers to the relative decrease from the control value, in per cent. For `CCCCN(C)c1ccc2nnc(CCc3nc(-c4ccc(C(F)(F)F)cc4)no3)n2n1`, the Inhibition in assay [1] is given as 7.8%; in assay [2], -3.35%.
For `COc1cccc(N(Cc2ccc(F)cc2)S(=O)(=O)c2ccc3nncn3c2)c1` the same measures were -0.47% and -9.93%.
Regarding `Cc1cc(C)c(NC(=O)Cn2nc3c4cc(-c5ccc(F)cc5)nn4ccn3c2=O)c(C)c1`, the Inhibition in assay [1] stood at 12.62%; in assay [2] it was 1.69%.
For `N#Cc1ccc(NC(=O)CSc2nnc3c4cc(-c5ccc(F)cc5)nn4ccn23)cc1` the same measures were 5.96% and -4.2%.
The matching figures for `CC1CCCN(c2nccn3c(=O)n(CC(=O)Nc4ccc(F)cc4F)nc23)C1` (stereo not given): -0.93% and -3.03%.
For `CCOc1ccc(-n2ccn3c(SCC(=O)NCc4cccc(OC)c4OC)nnc3c2=O)cc1` the same measures were 12.04% and -1.13%.
As to `COc1cccc(NC(=O)Cn2nc3c(Oc4cccc(OC)c4)nccn3c2=O)c1`, the values for the Inhibition in assay [1] and in assay [2] were -17.16% and 2.27%, respectively.
Turning to `CCOC(=O)c1ccc(NC(=O)Cn2nc3ccc(C(=O)Nc4cccc(C)c4)cn3c2=O)cc1`, the Inhibition in assay [1] is listed as 1.34%; in assay [2] it was -4.77%.
In the case of `CCOc1ccc(NC(=O)Cn2nc3c(Sc4cccc(F)c4)nccn3c2=O)cc1`, the figures for the Inhibition in assay [1] and in assay [2] were 1.32% and -8.75%, respectively.
The matching figures for `Cc1ccc(-c2cc3c4nn(CC(=O)Nc5ccc6c(c5)OCCO6)c(=O)n4ccn3n2)cc1C`: 13.07% and -3.26%.
For `CCc1ccc(N(Cc2ccccc2)S(=O)(=O)c2cccn3c(C)nnc23)cc1` the same measures were 11.03% and -3.19%.
The matching figures for `COc1ccc(NC(=O)Cn2nc3c(Sc4ccccc4)nc4ccccc4n3c2=O)cc1Cl`: -0.59% and -7.36%.
With `COc1ccc(-c2cc3c4nn(CC(=O)Nc5c(C)cc(C)cc5C)c(=O)n4ccn3n2)cc1`, the values for the Inhibition in assay [1] and in assay [2] were 9.75% and 4.81%, respectively.
The matching figures for `CC(C)CCn1c(=O)c2sccc2n2c(=O)n(CC(=O)N3CCC(Cc4ccccc4)CC3)nc12`: -19.02% and -15.19%.
In the case of `O=S(=O)(c1cccn2cnnc12)N(Cc1cccc(Cl)c1)c1cc(F)cc(F)c1`, the results for the Inhibition in assay [1] and in assay [2] were 17.81% and -3.49%, respectively.
For `CCCCn1c(=O)c2sccc2n2c(=O)n(CC(=O)N3CCCC(C(=O)OCC)C3)nc12` (stereo not given), the Inhibition in assay [1] is listed as 0.89%; in assay [2], -5.26%.
In the case of `COc1ccccc1-n1ccn2c(SCc3ccccc3C)nnc2c1=O`, the Inhibition was 16.46% in assay [1] and -2.58% in assay [2].
For `CCOC(=O)c1ccc(NC(=O)Cn2nc3c(SC4CCCCC4)nccn3c2=O)cc1` the same measures were 5.44% and -5.89%.
The matching figures for `O=C(CSc1nnc2c(=O)n(-c3ccccc3)ccn12)Nc1ccc(Cl)cc1`: 3.58% and -4.07%.
The matching figures for `CC(=O)c1ccc(NC(=O)Cn2nc3ccc(-c4ccccc4)nn3c2=O)cc1`: 7.56% and -5.17%.
Turning to `COC(=O)c1ccc(NC(=O)Cn2c(=O)c3nnc(C(C)C)n3c3ccccc32)cc1`, the Inhibition in assay [1] was 8.86%; in assay [2], 0.09%.
Regarding `Cc1cc(C)c(NC(=O)Cn2nc3n(C)c(=O)c4c(c(-c5ccccc5)cn4C)n3c2=O)c(C)c1`, the values for the Inhibition in assay [1] and in assay [2] were 6.14% and 1.74%, respectively.
For `CCCc1nnc2c(=O)n(CC(=O)Nc3ccc(C#N)cc3)c3ccccc3n12` the same measures were 8.01% and -1.86%.
Consider `N#CCn1nc2n(Cc3ccccc3)c(=O)c3ccc(C(=O)NC4CCCCC4)cc3n2c1=O`, for which the Inhibition is given as -2.91% in assay [1] and -12.22% in assay [2].
For `COc1cccc(-n2ccn3c(SCC(=O)Nc4ccccc4F)nnc3c2=O)c1` the same measures were 8.86% and -8.93%.
Take `Cc1cccc(NC(=O)CSc2nnc3c4cc(-c5ccccc5)nn4ccn23)c1C`: the Inhibition in assay [1] was -15.85%; in assay [2], -6.36%.
The matching figures for `CCc1nnc2c(S(=O)(=O)N(Cc3cccc(Cl)c3)c3ccccc3)cccn12`: 4.22% and -6.56%.
`O=C(Cn1nc2c(N3CCSCC3)nc3ccccc3n2c1=O)NCc1ccccc1`: the Inhibition in assay [1] is reported as 1.1%; in assay [2], -1.64%.
The matching figures for `Cc1ccccc1Oc1nccn2c(=O)n(CC(=O)Nc3ccccc3C(F)(F)F)nc12`: 10.19% and 1.35%.
For `CCC(C)NC(=O)Cn1nc2n(CCC(=O)NC3CCCCC3)c(=O)c3ccccc3n2c1=O` (stereo not given) the same measures were -5.52% and -15%.
The matching figures for `CC(C)(C)Sc1ccc2nn(CC(=O)Nc3ccc(Cl)cc3)c(=O)n2n1`: 3.13% and 0.89%.
Consider `Cc1cc(C)cc(NC(=O)Cn2nc3ccc(-c4ccc(C)c(C)c4)nn3c2=O)c1`, for which the results for the Inhibition in assay [1] and in assay [2] were 1.36% and -7.85%, respectively.
In the case of `CCOc1ccc(NC(=O)Cn2nc3ccc(Sc4cccc(F)c4)nn3c2=O)cc1`, the Inhibition in assay [1] is reported as 2.36%; in assay [2] it was -8.51%.
For `COc1ccccc1NC(=O)Cn1nc2c(Sc3ccccc3)nccn2c1=O` the same measures were -14.27% and -3.78%.
The matching figures for `Cc1ccc(N(CC(=O)OC(C)(C)C)S(=O)(=O)c2cccn3cnnc23)cc1`: 15.19% and -3.99%.
